From PubChem
IMPase cell inh: cell-permeable inhibitors of inositol monophosphatase (IMPase); 120,000 tested, under 10 active; AID 901; P97697; CHO-M1 cells, IP1 accumulation, HTRF TR-FRET ratio; inhibition (IP1 accumulation), % at 46.1 µM; active = well fitted curve in the direction sought with a large enough effect in the signal ratio, not every such curve was filed as active; inconclusive = small, poorly fitted or top-dose-only effect, or a change in a side signal; inactive = no such curve, though single readings can be large or run the other way; the % refers to the signal ratio;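 note: cells stimulated with carbachol in lithium chloride buffer; plate controls were DMSO basal wells for no effect and reference inhibitor wells for full effect; higher means more IMPase inhibition seen as more IP1 and lower FRET ratio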
Target sequence (P97697 whole entry, looked up): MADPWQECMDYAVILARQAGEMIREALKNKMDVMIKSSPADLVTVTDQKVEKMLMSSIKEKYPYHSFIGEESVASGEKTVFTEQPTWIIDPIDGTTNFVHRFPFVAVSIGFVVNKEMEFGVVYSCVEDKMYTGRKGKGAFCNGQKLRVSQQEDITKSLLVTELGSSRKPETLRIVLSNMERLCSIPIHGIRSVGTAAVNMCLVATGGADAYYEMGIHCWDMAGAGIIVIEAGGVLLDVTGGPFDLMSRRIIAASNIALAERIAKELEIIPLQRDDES
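CHO-M1 cells (CHO stably expressing M1 receptor), compound up to 46 uM final, stimulated with carbachol (50 uM as added) in buffer with 50mM LiCl, pH 7.4, 30 min at 37C. Cytosolic IP1 read by TR-FRET; AC50 from Hill fits.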
HTT cytoprotect: Huntington cell model cytoprotection by ATP luminescence; hit rate 0.14% among 230,000; PC12 HTT-Q103 induced, cytoprotection, ATP luminescence, 40 h; Potency, µM (series often up to 56.4 µM), without a hit: cytoprotection (ATP increase), usual class: activators; note: potency is the fitted concentration of half-maximal effect; % of control where 0% means no effect; nearly all actives have a fitted effect of over 45% in size
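Quantitative HTS on tebufenozide-induced (100 nM) PC12 cells expressing HTTQ103 exon 1–GFP; compounds tested as a concentration series; survival measured via cellular ATP.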
NPSR antag: antagonists of human neuropeptide S receptor cAMP signaling. Q6W5P4. CHO-NPSR cells, cAMP TR-FRET, antagonist mode. Potency, µM (doses to about 38.3 µM), for inactives: at the highest dose activity change, negative = inhibition, actives largely listed as inhibitors. hit rate 1% among 220,000. AID 1461; note: potency is the fitted concentration of half-maximal effect; % is set by controls: 0 for no effect and ±100 for the full control effect; nearly all actives have a fitted effect of over 50% in size
Target sequence (Q6W5P4 whole entry, looked up): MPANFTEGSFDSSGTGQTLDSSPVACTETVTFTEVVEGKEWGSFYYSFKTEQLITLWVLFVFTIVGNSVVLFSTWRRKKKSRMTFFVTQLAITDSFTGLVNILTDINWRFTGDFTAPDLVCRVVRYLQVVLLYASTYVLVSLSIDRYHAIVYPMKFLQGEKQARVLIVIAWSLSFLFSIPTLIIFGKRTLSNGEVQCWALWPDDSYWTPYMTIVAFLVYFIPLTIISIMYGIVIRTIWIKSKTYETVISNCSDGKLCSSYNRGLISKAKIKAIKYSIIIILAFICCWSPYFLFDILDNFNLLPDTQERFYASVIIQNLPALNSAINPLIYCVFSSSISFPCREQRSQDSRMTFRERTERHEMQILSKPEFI
PNC inhibitor: blocks assembly of the perinucleolar compartment; PC3M PTB-GFP, PNC prevalence imaging, 16 h; hits give low values; activity change (PNC), negative = inhibition, % at 10 µM; hit rate 3.1% among 140,000; AID 2417;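 active = readout at or below -70, meaning at least 70% loss of cells showing the perinucleolar compartment, a nuclear body marking cancer cells; inconclusive = readout between -30 and a set limit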;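 note: plate controls were DMSO wells for no effect and camptothecin positive control wells for full effect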
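Compounds are pinned in duplicate onto adhered PC3M cells stably expressing GFP-tagged PTB and incubated 16 h at 37 C. Cells are then fixed, nuclei stained with Hoechst, and PNC-positive cells counted.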
IMPase Li inh: membrane-permeable IMPase blocker, potentiated with lithium | hit rate 0.35% among 210,000 | Potency, µM (top dose mostly 59.4 µM), without a hit: at the highest dose activity, negative = IMPase inhibition, hits mostly inhibitors | CHO-M1 cells, IP1 TR-FRET (IP-One), carbachol + lithium | AID 1457;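 note: IP1 builds up when IMPase is blocked and the TR-FRET signal falls; potency is the fitted concentration of half-maximal effect; plate controls were basal vehicle for no effect and high inhibitor control for full effect; nearly all actives have a fitted effect of over 50% in size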
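Steps: plate 2000 CHO-M1 cells per well and culture 16–30 h; add compound and lithium; incubate 30 min, 37C; add d2-IP1 tracer and Eu cryptate anti-IP1 antibody in lysis buffer; read after 10 min at room temperature.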
HTT aggregate: mutant huntingtin aggregation inhibition. Potency, µM (highest dose often 46.1 µM), without a hit: top-dose activity change, negative = inhibition, usual class: inhibitors. AID 1688. PC12 HttQ103-GFP aggregates, Acumen cytometry, 40 h. hit rate 1.1% among 220,000; note: potency is the fitted concentration of half-maximal effect; % is set by controls: 0 for no effect and ±100 for the full control effect; nearly all actives have a fitted effect of over 60% in size
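Read-out: GFP aggregate count by laser scanning cytometer (488 nm excitation, 500-530 nm emission, 1–25 µm objects >6 SD above background). Cells: PC12, inducible HTTex1-Q103-GFP, 100 nM tebufenozide; compounds titrated.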
Active calls of the source: *; ? = inconclusive; / = no result given; [ ] = another dose, or the depositor's remark. In the library only some 3.4% were active in any assay of this set; here they are far more common. Unless noted, calls come from the whole dose curve; as a rule, active = well fitted curve in the direction sought with a large enough effect; inconclusive = small, poorly fitted or top-dose-only effect, or another doubt; inactive = no such curve, though single readings can be large; an effect the other way counts as inactive or inconclusive.

SMILES | IMPase cell inh | HTT cytoprotect | NPSR antag | PNC inhibitor | IMPase Li inh | HTT aggregate
CC(=O)N/N=C/c1ccc([N+](=O)[O-])o1 | / | -366.8% | / | / | / | 31.6µM*
N#CCCSC(=S)[C@H]1CCCC1=N | / | -13.9%[10 µM] | / | / | -8.5% | /
CCCCc1c(O)n(-c2ccccc2)[nH]c1=O | / | -51.2% | / | / | -7.2% | /
CN(C)c1nc(-c2ccccn2)nnc1-c1ccccc1 | 6.9 | -32.2% | -3.9%[46.1 µM] | -26.4 | 31.2%[38.3 µM] | -29.1%[9.22 µM]
O=C(CCS(=O)(=O)c1ccccc1)Nc1ccc(-c2nc3ccccc3s2)c(O)c1 | / | -6.4%[10 µM] | -59.7% | -28.4 | 11.2µM* | 3.9%
CCOc1ccc(CN2CCN(CC(O)Cn3c4ccccc4c4ccccc43)CC2)cc1 (stereo not drawn) | / | / | -48.0% | 20.2 | 20.9% | ?
Cn1ncc([N+](=O)[O-])c1C(=O)Nc1nc2ccccc2n1CCN1CCCCC1 | 7.6 | -13.3% | -10.0%[46.1 µM] | -3.6 | 7.94µM* | 4.1%
COc1ccccc1C(=O)Nc1nnc(-c2ccc3c(c2)CCCC3)o1 | 2.5 | -36.8% | -12.1%[46.1 µM] | 2.3 | 6.7%[38.3 µM] | 20µM*
CCOC(=O)C1=C(NC(=S)NC(=O)c2ccccc2)c2ccccc2CC1(C)CC (stereo not drawn) | / | 15.3%[10 µM] | -52.9% | ? | 7.8% | -14.1%
CC1Cc2cc(/C(O)=C3/C(=O)C(=O)N(CCCn4ccnc4)C3c3ccncc3)ccc2O1 (stereo not drawn) | -26.9 | -20.5% | 13.4%[46.1 µM] | 21.7 | ? | 5.9%
Cc1ccc2nc(-c3cccs3)c(Nc3ccc4c(c3)OCCO4)n2c1 | 5.4 | / | / | / | / | /
Cc1cc(NC(=O)CSc2ccc3nnc(-c4cccs4)n3n2)no1 | -2.6 | -7.9% | 1.9%[46.1 µM] | -105.7* | -5.5%[38.3 µM] | 12.1%
CCCCc1ccc(Nc2nc(CCC)cc(=O)[nH]2)cc1 | 12.8 | 20.2%[1.9 µM] | -17.5%[46.1 µM] | -20.4 | 36.0%[38.3 µM] | 35.5µM*
C[C@@H]1CCC2C(C)(C)C3CC21CC[C@@]3(C)O (stereo partly drawn) | / | 4.8% | / | / | 6.2% | /
Clc1ccc(Nc2nc(C3CC3)cs2)cc1 | -4.7 | -14.6% | 15.0%[46.1 µM] | 0.9 | 4.9%[38.3 µM] | 13.0%
C[n+]1c2n(c3ccccc31)N=C(c1ccc(Br)cc1)CS2 | 8.7 | -11.9%[10 µM] | -0.5%[46.1 µM] | 43.0 | 18.0% | 31.6µM*
CC(C)=CCC/C(C)=C\COc1c2ccoc2cc2oc(=O)ccc12 | 7.5 | -12.6%[1.9 µM] | / | / | 31.3% | /
CCCCC(NS(=O)(=O)c1ccc(OC)cc1)C(=O)O (stereo not drawn) | 0.4 | 8.4% | -8.8%[46.1 µM] | -100.0* | -25.8%[38.3 µM] | 20.1%
COC1C(O)C(O)C(O)C(O)C1O (stereo not drawn) | / | / | / | / | 3.2% | /
CS(=O)(=O)Nc1ccccc1C(=O)Nc1cc(Cl)cc(Cl)c1 | -3.7 | -56.7%[10 µM] | -8.7%[46.1 µM] | 5.8 | 17.6%[38.3 µM] | 8.91µM*
COc1ccc2cc1Oc1cc3c(cc1OC)CC[N+](C)(C)C3Cc1ccc(cc1)Oc1c(OC)c(OC)cc3c1C(C2)[N+](C)(C)CC3 (stereo not drawn) | / | -4.8% | / | / | / | 9.7%
COc1cccc(Nc2ncc3nc(-c4ccc(F)cc4)c(=O)n(C[C@H]4CCCO4)c3n2)c1 | / | 2.3% | / | / | -4.1% | /
CC(=O)N1CCC(N(CCN2CCOCC2)C(=S)Nc2ccccc2C)CC1 | / | -7.3%[10 µM] | 9.5% | -111.8* | -6.3% | 4.3%
O=C(O)CC/C=C\CC[C@H]1[C@@H](N2CCCCC2)[C@@H](O)C[C@@H]1OCc1ccc(-c2ccccc2)cc1 | 6.4 | 3.2% | / | / | 15.3% | /
Cn1ncc([N+](=O)[O-])c1C(=O)Nc1nccs1 | / | -8.4%[10 µM] | 12.6% | -105.5* | 1.4% | -2.1%
SMILES | IMPase cell inh | HTT cytoprotect | NPSR antag | PNC inhibitor | IMPase Li inh | HTT aggregate
N#C/C(=C\c1ccccc1)C(=O)Nc1cc(S(=O)(=O)N2CCOCC2)ccc1N1CCCC1 | -3.2 | 0.708µM* | -14.5%[46.1 µM] | 5.9 | / | ?
CC(C)c1[nH]nc2c1C(c1cccc(OC(=O)N3CCOCC3)c1)C(C#N)=C(N)O2 (stereo not drawn) | 16.3 | -19.5% | -6.1%[46.1 µM] | -8.4 | -1.9%[38.3 µM] | 3.16µM*
COc1ccccc1NC(=O)C1=C(C)Nc2nnnn2C1c1cc(Br)c(O)c(OC)c1 (stereo not drawn) | 2.6 | / | / | / | / | /
O[C@@H](c1cc(-c2ccc(Cl)cc2)nc2ccccc12)C1CCCCN1 (stereo partly drawn) | / | / | / | / | -3.9% | /
CCOC(=O)NC(CC(=O)O)c1ccc(OC)cc1 (stereo not drawn) | -0.3 | 19.1%[10 µM] | -14.5%[46.1 µM] | -100.0* | -6.1%[38.3 µM] | 4.3%
CCN(CC)Cc1c(O)ccc2c([N+](=O)[O-])c(C)n(-c3ccc(OC)cc3)c12 | 16.1 | -11.7%[10 µM] | -8.3%[46.1 µM] | 5.4 | 11.2% | 5.01µM*
O=C(CCCn1c(=O)c2ccccc2n(Cc2ccccc2)c1=O)NCc1ccco1 | 3.6 | 10.7% | -15.5%[46.1 µM] | -3.4 | -14.3%[38.3 µM] | 13.7%[9.22 µM]
C=CCn1c(COc2ccc(Cl)cc2)nnc1SCC(=O)N/N=C/c1cccc(O)c1 | 5.1 | -17.5% | -21.8%[46.1 µM] | 108.0 | 6.3%[38.3 µM] | 9.0%
O=C(CCN1C(=O)c2ccccc2C1=O)Nc1ccc2c(c1)OCCO2 | 5.6 | -2.8%[10 µM] | ? | -88.7* | 16.6%[38.3 µM] | -12.3%
O=C(Nc1ccc(N2CCCC2)c(Cl)c1)c1ccc([N+](=O)[O-])o1 | / | ? | 7.94µM* | / | 22.6% | -15.4%
Cc1cc(C(=O)Nc2cccc(C(=O)O)c2)c(C)o1 | -2.9 | ? | 0.7%[46.1 µM] | -17.8 | 9.5%[38.3 µM] | /
COc1cc(S(=O)(=O)N2CCOCC2)cc(C(=O)c2nccn2C)c1OC | -0.6 | 0.7%[10 µM] | -0.9%[46.1 µM] | -88.0* | -2.6%[38.3 µM] | 13.5%
CN[C@@H]1[C@H](O[C@H]2[C@H](O[C@H]3[C@H](O)[C@@H](O)[C@H](N=C(N)N)[C@@H](O)[C@@H]3N=C(N)N)O[C@@H](C)[C@]2(O)C=O)O[C@@H](CO)[C@H](O)[C@H]1O | / | ? | / | / | 1.9% | 14.2%
CCC(=O)OC1(C)C(=O)C=C2C=C(CCCNC(=O)OC(C)(C)C)OC=C2C1=O (stereo not drawn) | / | 13.8% | / | / | 6.4% | /
COC(=O)c1ccc(C(NC(=O)OCc2ccccc2)/C(C)=C/[C@@H](C)C(=O)N2CCN(C)CC2)cc1 (stereo partly drawn) | / | 9.8% | / | / | 2.4% | /
